# Source: PubChem BioAssay
# Only some compounds are listed: those with a hit (about 7.3% of all), similar ones and a draw of the others.
# FLuc modulator: qHTS profiling assay for firefly luciferase inhibitor/activator using purifed enzyme and Km concentrations of substrates (counterscreen for miR-21 project); Luciferin 4-monooxygenase (Photinus pyralis), P08659; purified FLuc, Km substrates, luminescence inhibition; Potency, µM (top dose mostly 57.5 µM), for the others: at the top dose activity change, negative = inhibition, most hits filed as inhibitors; 360,000 compounds, 6.9% hits; AID 588342, 2011;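 further: plate controls were vehicle for no effect and reference inhibitor for full effect; nearly all actives have a fitted effect of over 55% in size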
# Target sequence (P08659 whole entry, looked up): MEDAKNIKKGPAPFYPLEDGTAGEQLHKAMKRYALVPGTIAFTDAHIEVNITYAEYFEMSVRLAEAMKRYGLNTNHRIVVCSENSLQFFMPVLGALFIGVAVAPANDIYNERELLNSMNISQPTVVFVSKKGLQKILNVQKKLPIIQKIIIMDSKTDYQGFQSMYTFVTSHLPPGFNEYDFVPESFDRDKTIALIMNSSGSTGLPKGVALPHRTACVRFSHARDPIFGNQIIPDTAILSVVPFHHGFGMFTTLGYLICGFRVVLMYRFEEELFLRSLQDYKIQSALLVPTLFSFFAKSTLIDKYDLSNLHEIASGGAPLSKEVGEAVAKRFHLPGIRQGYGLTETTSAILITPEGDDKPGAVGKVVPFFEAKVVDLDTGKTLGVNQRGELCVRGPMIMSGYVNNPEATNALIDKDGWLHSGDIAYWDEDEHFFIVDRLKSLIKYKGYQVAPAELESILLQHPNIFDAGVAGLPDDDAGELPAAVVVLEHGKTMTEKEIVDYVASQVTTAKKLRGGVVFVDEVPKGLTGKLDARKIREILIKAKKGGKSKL
#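 Purified P. pyralis luciferase, 10 nM final, with Km-level 10 uM D-luciferin and 10 uM ATP in 50 mM Tris acetate pH 7.5, 10 mM Mg acetate, 0.01% Tween-20, 0.05% BSA; 6-point qHTS titration about 60 µM downward; luminescence read.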
# NPC1 promoter act: qHTS Assay for NPC1 Promoter Activators; Potency, µM (doses to about 9.22 µM), for the others: top-dose activation, most hits filed as activators; Huh7 NPC1 promoter luciferase reporter, 24 h; 320,000 compounds, 2.4% hits; further: % of control where 0% means no effect; nearly all actives have a fitted effect of over 60% in size
#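 Stable NPC1-promoter luciferase Huh7 line; cpd (DMSO) 24 h, 37 °C, 5% CO2; Amplite luciferase reagent 10 min RT; luminescence readout. qHTS format.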
# KinaseGlo FLuc: Counterscreen for Luciferase (Kinase-Glo TM) Inhibition; Potency, µM (series often up to 38.3 µM), for inactives: top-dose activity change, negative = inhibition, most hits filed as inhibitors; Kinase-Glo luciferase, ATP luminescence, 8 min; Luciferin 4-monooxygenase (Photuris pensylvanica), Q27757; 200,000 compounds, 0.28% hits; AID 1379, 2008; further: on the % scale 0 is the no-effect control and ±100 the full control effect; nearly all actives have a fitted effect of over 60% in size
#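 Compounds were added to a substrate mix at pH 7.2 (50 mM imidazole, 10 uM ATP, within the enzyme's linear range), followed by Kinase-Glo detection reagent; luminescence was measured after 8 minutes at ambient temperature.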
# Rab9 prom act: qHTS Assay for Rab9 Promoter Activators. Huh7 Rab9 promoter-luciferase reporter, luminescence, 24 h. Potency, µM (top dose mostly 9.22 µM), for the others: at the highest dose activation, negative = inhibition, usual class: activators. 320,000 compounds, 2.8% hits; further: % of control where 0% means no effect; nearly all actives have a fitted effect of over 60% in size
#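 Huh7 cells stably carrying a Rab9 promoter-luciferase reporter, 1500 cells per well in OP-MEM I with 10% FBS, treated with compound 24 hours at 37C. Luciferase activity read by luminescence after 10 minutes with Amplite reagent.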
# SMN2 splice enh: qHTS Assay for Enhancers of SMN2 Splice Variant Expression; HEK293 SMN2-luciferase splicing reporter, luminescence, 30-36 h; Potency, µM (titrated, usually from 46.1 µM), without a hit: at the highest dose activity change, positive = activation, usual class: activators; 210,000 compounds, 2.8% hits; AID 1458, 2008; further: % of control where 0% means no effect; nearly all actives have a fitted effect of over 55% in size
#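 HEK293 cells carry an SMN2 […]–luciferase reporter in which exon 7 inclusion puts luciferase in frame. Cells were plated 10-12 h before compound addition, then incubated 30-36 h at 37C. ONE-Glo luminescence was read; sodium butyrate at 4.5 mM final served as control.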
# An asterisk follows results filed as active; ? = inconclusive; nt = no result shown; [ ] = another dose, or the depositor's remark. The call rests on the fitted dose curve; in most records, active means well fitted curve in the direction sought with a large enough effect; inconclusive means small, poorly fitted or top-dose-only effect, or another doubt; inactive means no such curve, though single readings can be large; an effect the other way counts as inactive or inconclusive. Potency means the concentration at half of the fitted maximal effect.
SMILES,FLuc modulator,NPC1 promoter act,KinaseGlo FLuc,Rab9 prom act,SMN2 splice enh
CCOC(=O)c1ccc(NC(=O)c2nsc3ccccc23)cc1,2.4µM*,nt,nt,nt,5.6µM*
Cc1cc(N)n2nc(-c3ccccc3)c(-c3ccccc3)c2n1,-11%,-5%,nt,0%,nt
O=C(N/N=C/c1cc([N+](=O)[O-])ccc1Cl)c1ccc2nc[nH]c2c1,1%,-8%,4%,-6%,-19%
Cc1ccc(O)c(-c2cc3ccccc3[nH]2)c1,27µM*,21%,0%,17%,12%
CCCCOc1ccc(N=Nc2ccc(N)nc2N)cn1,13µM*,3.2µM*,nt,2.5µM*,nt
COc1ccc(NC(=O)C2CCCO2)cc1Cl (centres undefined),-1%,0%,14%,-2%,nt
C=CCOc1ccc(/C=C/C(C)=N\O)cc1,6.7µM*,2.8µM*,nt,2.8µM*,nt
NNc1ccc(Cc2ccc(Cl)cc2Cl)nn1,-1%,-1%,-1%,5%,-74%
CCc1nc(NC(C)(C)C)c2cnn(-c3ccccc3)c2n1,19µM*,?,nt,?,nt
S=C(NCc1ccccc1)Nc1ccc2ccccc2c1,13µM*,2.2µM*,nt,?,nt
CCCCNS(=O)(=O)c1ccc2nc(-c3cccnc3)cc(C(=O)NCCC)c2c1,-3%,nt,nt,nt,nt
O=C(O)c1ccccc1C(=O)c1ccc(N2CCOCC2)c([N+](=O)[O-])c1,?,2%,4%,22%,-1%
CC(=O)NCCC(=O)Nc1nc2ccc(Oc3ccccc3)cc2s1,6.7µM*,1.4µM*,nt,0.89µM*,nt
Cc1ccc(-c2cn3nc(N4CCCC(C(=O)Nc5ccc(F)cc5)C4)sc3n2)cc1 (centres undefined),12µM*,nt,nt,nt,nt
COC(=O)c1cc(-c2ccc(C)cc2)c2c(=O)n(C)c(=O)n(C)c2n1,2%,nt,nt,nt,-2%
O=C(c1ccc2ccccc2n1)N1CCN(Cc2c(F)cccc2Cl)CC1,-1%,0%,nt,-4%,nt
CCOc1ccc(N=Nc2c(N)[nH][nH]c2=O)cc1,11µM*,?,?,?,?
CCn1c(SCC(=O)Nc2nc(-c3ccc(C)cc3)cs2)nnc1-c1ccccc1O,?,-8%,2%,-18%,-100%
CC(=O)Oc1cc(-c2coc3cc(OC(C)=O)c(OC(C)=O)c(OC(C)=O)c3c2=O)cc(OC(C)=O)c1OC(C)=O,nt,nt,0%,nt,-8%
COCc1nc2oc3ccc(C)cc3c(=O)c2cc1C(=O)OC,11µM*,?,nt,1.8µM*,nt
NC(=O)N/N=C1\CC[C@H](O)C[C@@H]1CC(=O)O,nt,nt,-3%[7.66 µM],nt,19%[9.22 µM]
COc1ccc(N(C(=O)c2ccccc2C)S(=O)(=O)c2ccc3c(c2)n(C)c(=O)n3C)cc1,0%,nt,nt,nt,-3%
Cc1ccc2c(c1)COc1c3ccc(C(=O)N4CCOCC4)cc3nn1-2,9.5µM*,2.5µM*,nt,1.6µM*,nt
Oc1ccccc1Nc1nc(NCc2ccccc2)c2ccccc2n1,-19%,-8%,1%,-7%,nt
Cc1nnc(N2CCC(C(=O)NCCC(C)C)CC2)c2nn(-c3ccc(Cl)cc3)c(C)c12,4%,nt,nt,nt,nt
SMILES,FLuc modulator,NPC1 promoter act,KinaseGlo FLuc,Rab9 prom act,SMN2 splice enh
COc1ccc(-c2nc3ccccc3o2)cc1NC(=O)c1ccc(-c2cccc(Cl)c2C)o1,6%,nt,nt,nt,-3%
O=C(c1cc2cc(Br)ccc2o1)N1CCN(c2ccccc2)CC1,19µM*,-1%,nt,-1%,nt
S=c1[nH]nc(-c2ccc3c(c2)OCO3)n1-c1ccccc1,-1%,-2%,0%,-6%,-6%
CCc1ccccc1NC(=O)c1ccoc1C,0%,-5%,-1%,-8%,1%
CC(=O)Nc1ccc(N/C(=N\S(=O)(=O)c2ccccc2)c2ccccc2)cc1,2%,-1%,nt,9%,nt
COC(=O)CSc1nnc(NC(=O)c2ccc3c(c2)OCO3)s1,0.54µM*,26%,nt,?,nt
O=C(Nc1cccc(Cl)c1)Nc1ccc2nccnc2c1,19µM*,2.8µM*,nt,2.2µM*,nt
CCCOc1cccc(C(=O)Nc2ccc3c(c2)OCCO3)c1,0.95µM*,3.2µM*,nt,?,nt
COc1cc(/C=C2/C(=O)N(c3ccc(C)c(C)c3)N=C2C)cc([N+](=O)[O-])c1O,17µM*,-6%,nt,3%,nt
O=c1c(CCc2ccccc2)nc2cnc(N3CCNCC3)nc2n1CCc1ccccc1,nt,nt,-4%,nt,-45%
COc1ccc2oc(=O)cc(CN(C)Cc3ccccc3)c2c1,4%,-3%,nt,-4%,nt
Cc1cc(O)c(C(c2ccccc2Cl)N2CCN(c3ccccc3)CC2)c(=O)n1Cc1ccco1 (centres undefined),-4%,nt,nt,nt,nt
CSc1nc(/C=C2\C=Nc3ccccc32)c(O)n1C,13µM*,0%,?,15%,?
Cc1cc(C)n2nc(C(=O)Nc3ccc4c(c3)OCO4)nc2n1,24µM*,19%,?,29%,?
O=c1c2ccccc2nc2sc(Nc3ccc(F)cc3)nn12,?,2µM*,nt,?,nt
O=C(CSc1nc2ccccc2s1)NC1CCCC1,-26%,-4%,nt,2%,nt
Cc1cccc(NC(=O)CSc2nnc3[nH]c(=O)cc(-c4ccccc4)n23)c1C,3µM*,nt,nt,nt,nt
CC(=O)c1cccc(NC(=S)NC(=O)c2ccc(C)cc2Cl)c1,15µM*,24%,-2%,?,?
CCOC(=O)c1ccc(NC(=O)c2oc3ccc4c(c3c2C)C(=O)CC(C)(CC)O4)cc1 (centres undefined),-16%,nt,nt,nt,5%
Cc1ccc(-c2cc(C(=O)N3CCN(c4ncccn4)CC3)c3cc(Br)ccc3n2)o1,4.8µM*,2%,-2%,-3%,-14%
CCOC(=O)c1c(O)[nH]c(=O)c(CC)c1C,nt,nt,-2%[7.66 µM],nt,-10%[9.22 µM]
CC(C)CNC(=O)C1=CC(c2ccc3c(c2)OCO3)=NS(=O)(=O)N1C,1%,nt,nt,nt,nt
Cc1ccc(C(=O)n2nc(C)c(S(=O)(=O)N3CCOCC3)c2C)cc1C,-9%,nt,nt,nt,nt
CCCNC(=O)Cn1cnc2sc(C(=O)Nc3ccc4c(c3)OCO4)c(C)c2c1=O,3%,28%,-6%,?,?
N#Cc1c(NC(=O)CSc2ncn[nH]2)sc2c1CCCCC2,7.6µM*,-18%,1%,-25%,-74%
CCC(C)C(=O)Nc1nc2ccc(OC)cc2s1 (centres undefined),12µM*,2.5µM*,nt,2.5µM*,nt
CC(=O)c1cnn(-c2ccccc2)c1C,-3%,-2%,2%,-4%,14%
CCSc1nnc(NC(=O)[C@@H](NC(=O)c2cccc(C)c2)C(C)C)s1,7%,-3%,3%,-3%,11%
